Sm TGR inh = inhibitors of Schistosoma mansoni thioredoxin glutathione reductase. Q962Y6. purified TGR, DTNB reduction, TNB absorbance 405 nm. Potency, µM (top dose mostly 114 µM), actives largely listed as inhibitors. 360,000 tested, 3% active; also: nearly all actives have a fitted effect of over 60% in size
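TGR 20 nM + NADPH 100 uM (dispensed conc.), cpd preinc 15 min RT; start with NADPH (500 uM addition) then DTNB (15 mM addition). Kinetic TNB absorbance, 405 nm filter. Four-parameter Hill fit across titration.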
AmpC no deterg = inhibitors of E. coli AmpC beta-lactamase without detergent; AmpC nitrocefin hydrolysis, absorbance 480 nm, 0.0001% Triton; AID 485341; P00811; 330,000 tested, 0.52% active; Potency, µM (top dose mostly 57.1 µM), usual class: inhibitors; also: nearly all actives have a fitted effect of over 20% in size
Target sequence (P00811 whole entry, looked up): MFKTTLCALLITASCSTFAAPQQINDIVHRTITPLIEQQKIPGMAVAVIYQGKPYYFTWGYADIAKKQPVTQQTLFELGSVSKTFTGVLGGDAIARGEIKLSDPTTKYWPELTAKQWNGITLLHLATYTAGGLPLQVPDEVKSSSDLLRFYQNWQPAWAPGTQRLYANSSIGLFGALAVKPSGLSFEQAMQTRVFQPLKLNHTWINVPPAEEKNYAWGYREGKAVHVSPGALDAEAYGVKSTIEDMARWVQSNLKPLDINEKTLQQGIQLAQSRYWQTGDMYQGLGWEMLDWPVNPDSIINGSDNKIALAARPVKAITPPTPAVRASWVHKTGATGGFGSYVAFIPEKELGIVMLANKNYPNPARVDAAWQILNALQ
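20 mM phosphate pH 7.0 + 0.01% (detergent screen) or 0.0001% Triton X-100; 5.3 nM AmpC reagent; cpd preinc 15 min RT; nitrocefin (800 uM stock) to start; A480 q20 s × 4 min; Activity was normalised to no-enzyme and no-compound control wells.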
AmpC detergent = inhibitors of E. coli AmpC beta-lactamase with detergent | P00811 | AmpC hydrolysis of nitrocefin, absorbance 480 nm, 0.01% Triton | Potency, µM (series often up to 114 µM), actives largely listed as inhibitors | 370,000 tested, 0.041% active | AID 485294; also: nearly all actives have a fitted effect of over 25% in size
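20 mM phosphate pH 7.0 + 0.01% (detergent screen) or 0.0001% Triton X-100; 5.3 nM AmpC reagent; cpd preinc 15 min RT; nitrocefin (800 uM stock) to start; A480 q20 s × 4 min; Activity was normalised to no-enzyme and no-compound control wells.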
A number is an active result; – = inactive; ? = inconclusive; · = no result given; [ ] = another dose, or the depositor's remark. An excerpt weighted towards active compounds, which were near 3.3% of everything screened. Calls follow the shape of the dose curve; as a rule, active = well fitted curve in the direction sought with a large enough effect; inconclusive = small, poorly fitted or top-dose-only effect, or another doubt; inactive = no such curve, though single readings can be large; an effect the other way counts as inactive or inconclusive.

SMILES | Sm TGR inh | AmpC no deterg | AmpC detergent
Cc1ccccc1CS(=O)(=O)c1ccc(C(=O)N2CCC(C)CC2)cc1[N+](=O)[O-] | 89.1µM | – | –
CC(=O)Nc1ccc(N2C(=O)CC(N3CC(C)OC(C)C3)C2=O)cc1 (stereo unspecified) | 22.4µM | – | –
COC(=O)N1C(=O)[C@](Cc2ccccc2)(c2ccccc2)N1C(=O)OC | 3.5µM | – | –
CS(=O)(=O)n1nc(OC(=O)c2cc(Br)ccc2Cl)cc1N | 5.01µM | – | –
CCOC(=O)N1CCN(C(=O)CCl)CC1 | 40µM | –[2.29 µM] | –
Cc1cc(Cl)ccc1NC(=O)CCC(=O)N/N=C/c1cccnc1 | ? | – | –
CCN(C(=O)N1CCOCC1)c1ccccc1C | – | – | –
COc1ccc(N(CC(=O)NCc2ccco2)S(C)(=O)=O)c(OC)c1 | – | – | –
CC(=O)Nc1cccc(NC(=O)C(=O)NCCc2csc3nc(-c4ccccc4F)nn23)c1 | – | · | –
Oc1ccc2cc(Br)ccc2c1CN1CCCC1 | 31.6µM | – | –
Oc1c(CN2CCOCC2)ccc2ccccc12 | 0.562µM | – | –
CC(=O)Nc1ccc(N2C(=O)CC(N3CCSCC3)C2=O)cc1 (stereo unspecified) | · | – | –
Cc1cccc(C(=O)NC(Oc2ccccc2)C(Cl)(Cl)Cl)c1 (stereo unspecified) | – | – | –
N#CC1=C(N)Oc2cc(N)ccc2C1c1ccc(F)cc1F (stereo unspecified) | – | – | ?
COC(=O)c1cccc(NC(=S)Nc2ccc(Cl)c(Cl)c2)c1 | 22µM | – | –
COCCCNC(=O)c1nn(-c2ccc(C)cc2)nc1CO | – | · | –
CC(C)Cc1nnc(NC(=O)CCC(=O)N2CCN(Cc3ccc(Cl)cc3)CC2)s1 | – | – | ?
COc1ccc(Cc2c3cc(OC)c(OC)cc3cc[n+]2C)cc1OC | 12.6µM | – | –
CCc1nn2c(=O)cc(COC(=O)c3ccc(NC(=O)COc4ccccc4C)cc3)nc2s1 | – | · | –
CCOC(=O)c1ccc(CN(Cc2ccc(Cl)cc2Cl)S(=O)(=O)c2ccc(F)c(C)c2)cc1 | – | · | –
CC(C)(C)NC(=O)CSC(=Nc1ccc(F)cc1)NC#N | – | – | –
COc1ccc(OC)c(S(=O)(=O)Nc2ccc3[nH]c(=O)[nH]c3c2)c1 | – | – | –
CC(C)(C)c1ccc(NC(=O)c2c(F)cccc2Cl)cc1 | – | – | –
CCCCN(CC)CCNC(=O)Cn1cnc2sc(C)c(S(=O)(=O)N3CCC(C)CC3)c2c1=O | – | – | ?
O=C1C(=O)N(CCCN2CCOCC2)C(c2ccc(F)cc2)/C1=C(/O)c1ccccc1 (stereo unspecified) | ? | – | –
SMILES | Sm TGR inh | AmpC no deterg | AmpC detergent
O=C(c1ccc(S(=O)(=O)Cc2cc(F)ccc2F)c([N+](=O)[O-])c1)N1CCCC1 | ? | – | –
COc1ccc(CCNC(=O)CN2C(=O)NC(c3ccccc3)(c3ccccc3)C2=O)cc1 | · | – | ·
COc1ccc2c(c1)c(C(=O)N/N=C/c1ccc(Br)cc1)c(C)n2C | – | – | –
COc1ccc(CN2CCNC(=O)C2CC(=O)N(C)C2CCOCC2)c(F)c1 (stereo unspecified) | ? | – | ?
CCCCC(CCC(=O)O)(C(=O)OCC)c1csc(Nc2ccccc2)n1 (stereo unspecified) | – | – | –
Cn1cccc1/C=C1\SC(=S)N(NC(=O)c2ccccc2O)C1=O | – | – | –
Cc1ccc(OC(C)C(=O)Nc2ccccc2C(=O)NCc2cccnc2)cc1C (stereo unspecified) | – | – | –
Cc1nn(CC(=O)Nc2ccccc2C(F)(F)F)c(=O)c2cccn12 | – | – | –
O=C(C1=C[C@H](c2ccc3c(c2)OCO3)C[C@H](OCCCCO)O1)N1CCN(Cc2ccccc2)CC1 | 25µM | – | –
CC(C)CC1NC(=O)N(CC(=O)Nc2ccccc2-c2ccccc2)C1=O (stereo unspecified) | 2.2µM | – | –
N#CC1=C(N)OC2=C(CC/C2=C\c2ccc(F)cc2)C1c1ccc(F)cc1 (stereo unspecified) | 25.1µM | – | –
COc1cccc(CSc2nc3n(n2)C(c2cccs2)C(C(=O)Nc2ccccc2C)=C(C)N3)c1 (stereo unspecified) | – | · | –
Cc1ccc(C(=O)c2c3ccc([N+](=O)[O-])cc3[n+]([O-])n2CCCN)cc1 | 35µM | – | –
Cc1cc(CN(C)C(=O)CC2C(=O)NCCN2Cc2c(F)cccc2Cl)n[nH]1 (stereo unspecified) | 39.8µM | – | –
C=CCNC(=O)c1ccc(-c2cccc([N+](=O)[O-])c2)o1 | ? | – | –
CCn1c2ccccc2c2cc(CN3CCN(Cc4cc(OC)c(O)c(OC)c4)CC3)ccc21 | 35µM | · | –
COc1ccc(CNC(=O)C2=CCN(S(=O)(=O)c3ccc(C)cc3)CC2)cc1 | – | – | –
O=C(NN1C(=O)/C(=C/C=C/c2ccco2)SC1=S)c1ccccc1O | 2.8µM | 16µM | –
COC(=O)CSc1nc2nc(C)cc(C)n2n1 | – | · | –
Cc1ccc(NC(=O)CCCN2C(=O)/C(=C/C=C/c3ccccc3)SC2=S)cc1 | – | – | –
O=C(O)CC(C(=O)O)N1C(=O)/C(=C/C=C/c2ccco2)SC1=S (stereo unspecified) | 5µM | – | –
COc1ccc(S(=O)(=O)N2CCCCCC2)cc1NC(=O)CC1OC(=O)c2ccccc21 (stereo unspecified) | 40µM | – | ?
COc1cccc(CNC(=O)Cc2ccc(NC(=O)C3=C(C)OCCS3)cc2)c1 | – | – | –
Nc1c(Cl)ncnc1N/N=C/c1cccc(O)c1 | ? | – | ?
O=C(O)Cc1c(O)ccc2ccccc12 | – | – | –
SMILES | Sm TGR inh | AmpC no deterg | AmpC detergent
O=C(O)CCCN1C(=O)/C(=C\c2ccc(-c3nc4ccccc4s3)o2)SC1=S | 35µM | – | –
Cc1nn(-c2ccc(Cl)cc2)c2[nH]c(CCl)cc(=O)c12 | ? | – | –
COc1cc(CN2CCN(Cc3ccc(SC)cc3)CC2)cc(OC)c1O | 10µM | – | –
CCn1nc(C)c(CN2CCC(n3nccc3NC(=O)c3ccc4c(c3)OCO4)CC2)c1C | – | – | –
C/C=C(/C)C(=O)O[C@H]1[C@@H](O)c2c(ccc3ccc(=O)oc23)OC1(C)C | – | – | ?
COc1cc(C2C(C(=O)Nc3ccc(C)cc3C)=C(C)Nc3nc4ccccc4n32)cc(OC)c1OC (stereo unspecified) | – | · | –
Cc1cc(C)nc(N2CCCC(C(=O)NC(C)C)C2)n1 (stereo unspecified) | · | – | –
CCc1ccc(Oc2nnnn2-c2ccc(C(N)=O)cc2)cc1 | – | – | –
O=C(CSc1ccc2nnc(-c3ccc(Cl)cc3)n2n1)N1CCc2ccccc21 | – | 6.31µM | –
O=C(c1ccc(Cl)c([N+](=O)[O-])c1)N1CCN(c2ccccn2)CC1 | – | – | –
CCOC(=O)CN1CC23C=CC(O2)C(C(=O)NC2CCCCCC2)C3C1=O (stereo unspecified) | – | – | –
CNC(=O)NC(=O)COC(=O)c1cccc(S(=O)(=O)N2CC3(C)CC2CC(C)(C)C3)c1 (stereo unspecified) | – | – | –

Screening data deposited in PubChem by National Center for Advancing Translational Sciences (NCATS).
